Reference: the supplement of paper PMC12819154, “High-throughput peptide-centric local stability assay extends protein–ligand identification to membrane proteins, tissues and bacteria” (Nature Structural & Molecular Biology, 2025)

Compound: CN[C@@H]1C[C@H]2O[C@@](C)([C@@H]1OC)n1c3ccccc3c3c4c(c5c6ccccc6n2c5c31)C(=O)NC4 [staurosporine]
Experiment: log2 fold change of tryptic peptide abundance, ligand vs vehicle (limited proteolysis) (log2 ratio); higher = more trypsin-susceptible (destabilized)
Details: ligand concentration: 20 uM; sample: K562 cleared lysate; digestion: 4 min, 22 C (HT-PELSA RT4min, Orbitrap Astral)

UniProt Q14232, sequence (Q14232 whole entry): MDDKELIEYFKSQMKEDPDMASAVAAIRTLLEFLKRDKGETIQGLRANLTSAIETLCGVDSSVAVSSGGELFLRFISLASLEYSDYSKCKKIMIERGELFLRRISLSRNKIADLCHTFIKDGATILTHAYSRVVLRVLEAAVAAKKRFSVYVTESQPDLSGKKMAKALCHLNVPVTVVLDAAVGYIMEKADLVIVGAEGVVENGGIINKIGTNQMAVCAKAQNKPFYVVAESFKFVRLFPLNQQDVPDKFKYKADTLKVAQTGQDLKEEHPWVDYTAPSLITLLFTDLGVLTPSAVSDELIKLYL
UniProt Q9Y3A2, sequence (Q9Y3A2 whole entry): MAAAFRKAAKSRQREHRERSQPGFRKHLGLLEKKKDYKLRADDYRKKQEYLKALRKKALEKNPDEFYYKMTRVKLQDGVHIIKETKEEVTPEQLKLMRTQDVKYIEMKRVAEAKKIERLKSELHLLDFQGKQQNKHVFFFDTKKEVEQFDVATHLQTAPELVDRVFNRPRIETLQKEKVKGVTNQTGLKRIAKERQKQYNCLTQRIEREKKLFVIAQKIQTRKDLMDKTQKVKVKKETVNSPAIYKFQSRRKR

“EIF2B1 (peptide sequence: VAQTGQDLK, peptide start residue: 259) (UniProt Q14232)” was tested, and the log2 fold change was 0.366.
“UTP11 (peptide sequence: SELHLLDFQGK, peptide start residue: 121) (UniProt Q9Y3A2)” gave a log2 fold change of -1.12.
